Source: PubChem BioAssay (EPA / NIEHS)
Records with an inconclusive call do not appear. Activity calls are given as the source filed them. How the source made its calls, unless noted: active means hit-call score of the fitted dose curve at least 0.9, where 1 is the maximum; inactive means score below 0.9.

Assays:
[1] = molecular target: Nuclear respiratory factor 1 (Homo sapiens) (UniProt Q16656); test: ATG_NRF1_CIS: Attagene CIS-FACTORIAL HepG2 Assay for human Nuclear Respiratory Factor 1 (NRF1) Orphan Gene (AID 2282987); settings: HepG2 NRF1 cis-element reporter, Attagene multiplex; actives raise or lower the signal
Sequence of Nuclear respiratory factor 1 (Homo sapiens) (Q16656 whole entry, looked up): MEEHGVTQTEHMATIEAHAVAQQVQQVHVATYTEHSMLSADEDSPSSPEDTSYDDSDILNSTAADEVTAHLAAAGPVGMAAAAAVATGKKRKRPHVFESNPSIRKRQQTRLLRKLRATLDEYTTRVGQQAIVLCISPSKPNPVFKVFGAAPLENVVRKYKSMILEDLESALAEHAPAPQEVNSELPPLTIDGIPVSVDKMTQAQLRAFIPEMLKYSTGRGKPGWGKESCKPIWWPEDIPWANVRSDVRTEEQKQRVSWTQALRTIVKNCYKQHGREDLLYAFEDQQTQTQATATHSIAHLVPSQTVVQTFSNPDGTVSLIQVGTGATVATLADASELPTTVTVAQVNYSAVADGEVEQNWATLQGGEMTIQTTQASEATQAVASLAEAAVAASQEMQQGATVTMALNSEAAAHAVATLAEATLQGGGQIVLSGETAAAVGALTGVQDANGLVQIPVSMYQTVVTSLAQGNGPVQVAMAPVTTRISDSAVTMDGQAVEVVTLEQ
Summary of the method: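 Reporter mRNA induction or loss in HepG2 cells after 24 h dosing; cis-regulated reporter constructs report endogenous transcription-factor activity. Quantified by RT-PCR/capillary electrophoresis fluorescence, DMSO-referenced.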

[2] = ATG_NFI_CIS: Attagene CIS-FACTORIAL HepG2 Assay for human Nuclear Factor I (NFI) (AID 2282989); settings: HepG2 cis-regulatory reporter, NFI response element transcription; actives raise or lower the signal
Summary of the method: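 HepG2 cells transiently transfected with cis-element-driven multiplexed reporter transcription units, dosed for 24 h. Reporter mRNA quantified by RT-PCR, fluorescent labelling, HpaI digestion and capillary electrophoresis; bidirectional fit versus DMSO baseline.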

[3] = molecular target: Myc proto-oncogene protein (Homo sapiens) (UniProt P01106); test: ATG_Myc_CIS: Attagene CIS-FACTORIAL HepG2 Assay for human Myelocytomatosis (Myc) Proto-Oncogene Transcription Factor (AID 2282990); settings: HepG2, Attagene cis-reporter transcription factor activity; actives raise or lower the signal
Sequence of Myc proto-oncogene protein (Homo sapiens) (P01106 whole entry, looked up, the tested form may be a part): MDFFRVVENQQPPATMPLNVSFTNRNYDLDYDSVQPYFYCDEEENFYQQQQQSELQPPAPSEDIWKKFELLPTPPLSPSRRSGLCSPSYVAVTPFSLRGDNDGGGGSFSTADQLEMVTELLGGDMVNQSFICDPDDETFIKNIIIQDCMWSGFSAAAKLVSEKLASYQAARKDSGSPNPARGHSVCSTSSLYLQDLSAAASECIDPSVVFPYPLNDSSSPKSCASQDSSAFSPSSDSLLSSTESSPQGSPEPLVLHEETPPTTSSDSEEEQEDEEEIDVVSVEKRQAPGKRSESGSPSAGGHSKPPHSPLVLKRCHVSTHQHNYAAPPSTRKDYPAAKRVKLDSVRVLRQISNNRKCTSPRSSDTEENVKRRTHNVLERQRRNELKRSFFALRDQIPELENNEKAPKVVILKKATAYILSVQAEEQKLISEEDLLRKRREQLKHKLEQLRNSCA
Summary of the method: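 Read-out: fluorescent reporter mRNA fragments resolved by capillary electrophoresis after RT-PCR. Human HepG2 liver cells carried transfected cis-element reporter units and were dosed for 24 h. Gain or loss of signal fitted relative to DMSO baseline.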

[4] = ATG_NF_kB_CIS: Attagene CIS-FACTORIAL HepG2 Assay for human Nuclear Factor Kappa B (NF-kB) (AID 2282991); settings: HepG2 Attagene cis-factorial NF-kB reporter mRNA; actives raise or lower the signal
Summary of the method: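 DMSO served as negative control and baseline for bidirectional curve fitting. Transiently transfected HepG2 cells were dosed for 24 h, then reporter transcripts were measured by RT-PCR with capillary electrophoresis detection.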

[5] = ATG_NRF2_ARE_CIS: Attagene CIS-FACTORIAL HepG2 Assay for human Nuclear Factor Erythroid 2 Related Factor 2 (NFR2) response to Antioxidant Response Elements (ARE) (AID 2282992); settings: HepG2 Attagene ARE/NRF2 reporter, transcription factor activity; actives raise or lower the signal;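 on AC50: reporter mRNA level measured by RT-PCR and capillary electrophoresis fluorescence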
Summary of the method: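 HepG2 cells transiently transfected with multiplexed cis-regulated reporter transcription units measure endogenous transcription factor activity. Reporter mRNA at 24 h is quantified by RT-PCR, fluorescent labelling and capillary electrophoresis, with bidirectional fitting relative to DMSO.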

[6] = ATG_Oct_MLP_CIS: Attagene CIS-FACTORIAL HepG2 Assay for human Octamer-Binding Transcription Factor (Oct) (AID 2282993); settings: HepG2 Attagene cis-factorial Oct reporter, mRNA; actives raise or lower the signal
Summary of the method: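 HepG2 cells transiently transfected with cis-promoter-driven multiplexed reporter transcription units, dosed for 24 h. Reporter mRNA quantified by RT-PCR, fluorescent labelling, HpaI digestion and capillary electrophoresis; bidirectional fits versus DMSO baseline.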

[7] = molecular target: Cellular tumor antigen p53 (Homo sapiens) (UniProt P04637); test: ATG_p53_CIS: Attagene CIS-FACTORIAL HepG2 Assay for human p53 Transcription Factor (AID 2282994); settings: HepG2 p53 cis-element reporter, Attagene mRNA; actives raise or lower the signal
Sequence of Cellular tumor antigen p53 (Homo sapiens) (P04637 whole entry, looked up): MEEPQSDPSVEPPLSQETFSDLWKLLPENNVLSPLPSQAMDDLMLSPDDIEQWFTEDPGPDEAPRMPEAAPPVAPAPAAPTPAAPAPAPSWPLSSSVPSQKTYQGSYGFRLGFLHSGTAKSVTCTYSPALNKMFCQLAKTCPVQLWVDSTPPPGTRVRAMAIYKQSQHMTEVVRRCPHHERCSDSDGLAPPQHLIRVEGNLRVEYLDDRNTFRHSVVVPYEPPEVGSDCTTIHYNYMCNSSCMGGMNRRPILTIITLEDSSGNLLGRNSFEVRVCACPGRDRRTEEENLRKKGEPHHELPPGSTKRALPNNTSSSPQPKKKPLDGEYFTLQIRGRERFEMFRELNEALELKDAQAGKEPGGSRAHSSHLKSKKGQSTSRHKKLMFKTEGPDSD
Summary of the method: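 HepG2 cells transiently transfected with multiplexed cis-regulated reporter transcription units read endogenous TF activity. After 24 h compound exposure, reporter mRNA was quantified by RT-PCR, fluorescent labelling, HpaI digestion and capillary electrophoresis; bidirectional fits versus DMSO baseline.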

[8] = molecular target: human Peroxisome Proliferator-activated Receptor alpha (PPARa), PPARA (gene 5465) (UniProt Q07869); test: ATG_PPARa_TRANS: Attagene TRANS-FACTORIAL HepG2 Assay for human Peroxisome Proliferator-activated Receptor alpha (PPARa) (AID 2283001; active means hit-call score of the fitted dose curve at least 0.9, where 1 is the maximum;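 on AC50: potency for gain of reporter signal over DMSO so agonist or activator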)
Sequence of human Peroxisome Proliferator-activated Receptor alpha (PPARa), PPARA (gene 5465) (Q07869 whole entry, looked up, the tested form may be a part): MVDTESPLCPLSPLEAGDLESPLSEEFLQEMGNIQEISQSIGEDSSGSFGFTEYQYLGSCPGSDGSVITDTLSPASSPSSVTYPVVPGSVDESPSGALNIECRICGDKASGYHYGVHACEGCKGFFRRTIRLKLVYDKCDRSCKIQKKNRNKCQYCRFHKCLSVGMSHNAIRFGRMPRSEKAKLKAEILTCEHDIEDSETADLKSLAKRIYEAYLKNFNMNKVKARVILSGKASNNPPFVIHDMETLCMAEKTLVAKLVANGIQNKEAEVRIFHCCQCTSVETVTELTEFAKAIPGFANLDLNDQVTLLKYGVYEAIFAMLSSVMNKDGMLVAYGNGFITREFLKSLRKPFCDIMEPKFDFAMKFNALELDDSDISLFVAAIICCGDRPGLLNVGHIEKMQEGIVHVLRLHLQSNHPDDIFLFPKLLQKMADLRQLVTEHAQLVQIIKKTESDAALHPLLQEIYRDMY
Summary of the method: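 HepG2 cells transiently transfected with multiplexed GAL4-UAS reporters driven by exogenous chimeric NR-Gal4 proteins; reporter mRNA measured after 24 h dosing. Read-out by RT-PCR, 6-FAM labelling, HpaI digestion and capillary electrophoresis; gain of signal versus DMSO.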

[9] = molecular target: human Peroxisome Proliferator-activated Receptor delta (PPARd), PPARD (gene 5467) (UniProt Q03181); test: ATG_PPARd_TRANS: Attagene TRANS-FACTORIAL HepG2 Assay for human Peroxisome Proliferator-activated Receptor delta (PPARd) (AID 2283002; active means hit-call score of the fitted dose curve at least 0.9, where 1 is the maximum)
Sequence of human Peroxisome Proliferator-activated Receptor delta (PPARd), PPARD (gene 5467) (Q03181 whole entry, looked up, the tested form may be a part): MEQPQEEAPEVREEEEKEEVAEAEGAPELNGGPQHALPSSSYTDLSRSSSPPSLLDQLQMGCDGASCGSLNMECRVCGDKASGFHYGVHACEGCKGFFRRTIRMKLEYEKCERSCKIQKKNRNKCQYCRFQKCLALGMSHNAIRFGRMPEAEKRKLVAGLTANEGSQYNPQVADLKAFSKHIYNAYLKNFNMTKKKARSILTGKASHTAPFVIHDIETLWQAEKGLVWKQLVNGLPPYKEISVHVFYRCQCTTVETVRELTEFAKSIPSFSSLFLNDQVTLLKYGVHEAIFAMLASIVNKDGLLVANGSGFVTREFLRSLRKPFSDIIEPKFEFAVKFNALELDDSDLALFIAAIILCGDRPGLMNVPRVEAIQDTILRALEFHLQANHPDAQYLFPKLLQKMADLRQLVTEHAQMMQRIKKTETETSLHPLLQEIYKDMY
Summary of the method: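 Read-out: reporter mRNA induction, quantified by fluorescent RT-PCR products resolved by capillary electrophoresis. Human HepG2 liver cells carried transiently transfected Gal4-UAS reporter constructs with chimeric NR-Gal4 fusions. Cells were dosed for 24 h; DMSO served as baseline.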

[10] = molecular target: Peroxisome proliferator-activated receptor gamma (Homo sapiens) (UniProt P37231); test: ATG_PPARg_TRANS: Attagene TRANS-FACTORIAL HepG2 Assay for human Peroxisome Proliferator-activated Receptor-gamma (PPARg) (AID 2283007; active means hit-call score of the fitted dose curve at least 0.9, where 1 is the maximum)
Sequence of Peroxisome proliferator-activated receptor gamma (Homo sapiens) (P37231 whole entry, looked up, the tested form may be a part): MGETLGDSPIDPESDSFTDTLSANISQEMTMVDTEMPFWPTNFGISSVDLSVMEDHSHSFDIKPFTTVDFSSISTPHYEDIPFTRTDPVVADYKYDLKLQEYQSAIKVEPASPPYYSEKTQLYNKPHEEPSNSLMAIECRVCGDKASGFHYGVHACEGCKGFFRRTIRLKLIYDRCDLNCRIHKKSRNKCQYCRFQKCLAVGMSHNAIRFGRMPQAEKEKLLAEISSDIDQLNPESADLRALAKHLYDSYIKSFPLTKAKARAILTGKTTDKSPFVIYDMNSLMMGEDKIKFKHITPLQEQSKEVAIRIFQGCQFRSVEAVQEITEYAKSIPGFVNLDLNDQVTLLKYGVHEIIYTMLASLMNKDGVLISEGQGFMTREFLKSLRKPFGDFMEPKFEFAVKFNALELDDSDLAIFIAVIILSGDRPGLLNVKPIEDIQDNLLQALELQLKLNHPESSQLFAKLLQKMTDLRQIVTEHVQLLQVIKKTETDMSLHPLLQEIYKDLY
Summary of the method: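 Chimeric NR-Gal4 transactivation is measured in transiently transfected HepG2 cells by reporter mRNA induction at 24 h. Detection uses RT-PCR with fluorescent labelling and capillary electrophoresis; DMSO defines baseline.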

[11] = molecular target: Nuclear receptor subfamily 1 group I member 2 (Homo sapiens) (UniProt O75469); test: ATG_PXR_TRANS: Attagene TRANS-FACTORIAL HepG2 Assay for human Pregnane X Receptor (PXR) (AID 2283008; active means hit-call score of the fitted dose curve at least 0.9, where 1 is the maximum)
Sequence of Nuclear receptor subfamily 1 group I member 2 (Homo sapiens) (O75469 whole entry, looked up, the tested form may be a part): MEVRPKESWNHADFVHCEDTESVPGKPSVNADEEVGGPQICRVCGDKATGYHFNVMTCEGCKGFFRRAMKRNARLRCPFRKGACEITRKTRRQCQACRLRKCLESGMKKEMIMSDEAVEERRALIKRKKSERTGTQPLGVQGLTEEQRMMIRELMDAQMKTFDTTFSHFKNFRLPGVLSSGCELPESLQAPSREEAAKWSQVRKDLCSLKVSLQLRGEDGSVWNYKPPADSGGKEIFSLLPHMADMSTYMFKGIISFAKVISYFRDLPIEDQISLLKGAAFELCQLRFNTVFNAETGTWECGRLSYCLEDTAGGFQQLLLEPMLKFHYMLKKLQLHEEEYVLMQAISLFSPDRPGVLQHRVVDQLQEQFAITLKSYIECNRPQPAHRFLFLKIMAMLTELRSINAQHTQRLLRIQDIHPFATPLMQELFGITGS
Summary of the method: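 HepG2 cells transiently transfected with multiple reporter units, here a PXR-GAL4 chimera driving a GAL4-UAS reporter; 24 h compound exposure. Reporter mRNA measured by RT-PCR, FAM labelling and capillary electrophoresis; gain of signal fitted against DMSO baseline.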

[12] = BSK_3C_TissueFactor: BioMAP Diversity Plus: 3C Assay for Tissue Factor Biomarker Activity (AID 2282997); settings: BioMAP 3C HUVEC, tissue factor biomarker readout; actives raise or lower the signal
Summary of the method: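 Human vascular primary cells (umbilical vein endothelium) received test chemical; Tissue Factor was determined by ELISA at 24 h, and both gain and loss of signal versus DMSO were fitted.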

[13] = BSK_3C_uPAR: BioMAP Diversity Plus: 3C Assay for Urokinase-type plasminogen activator receptor (uPAR) Biomarker Activity (AID 2282998); settings: BioMAP 3C HUVEC, uPAR biomarker ELISA; actives raise or lower the signal
Summary of the method: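 Human umbilical vein endothelial primary cells were exposed to test chemical for 24 h. Cell-surface uPAR was then quantified by ELISA, and responses were fitted bidirectionally against DMSO as negative control and baseline.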

[14] = BSK_3C_VCAM1: BioMAP Diversity Plus: 3C Assay for Vascular cell adhesion molecule 1 (VCAM1) Biomarker Activity (AID 2282999); settings: BioMAP 3C HUVEC, VCAM1 ELISA, cytokine-stimulated; actives raise or lower the signal
Summary of the method: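 Human umbilical vein endothelial cells (3C system), biomarker read by ELISA 24 h after dosing; bidirectional fit against DMSO baseline. Cytotoxicity tracked by SRB total-protein staining in parallel cultures at biomarker time.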

[15] = BSK_4H_Eotaxin3: BioMAP Diversity Plus: 4H Assay for Eotaxin 3 Biomarker Activity (AID 2283000); settings: primary human endothelial cells (HUVEC); actives raise or lower the signal;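 on outcome: CCL26 protein level quantified by ELISA in parallel with SRB cytotoxicity check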
Summary of the method: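 Readout is Eotaxin-3 (CCL26) level by ELISA in primary human umbilical vein endothelial cells harvested 24 h after chemical exposure; activity fitted in both directions against DMSO control.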

[16] = BSK_3C_Proliferation: Cell Proliferation Assessment in the BioMAP Diversity Plus: 3C Assay (AID 2283006); settings: primary human endothelial cells (HUVEC)
Summary of the method: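 Read-out is total protein by SRB absorbance at 560 nm, taken as a proxy for relative cell number. Primary human umbilical vein endothelium cultured below confluence was dosed for 48 h, TCA-fixed and SRB-stained; curves were fitted bidirectionally versus DMSO.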

[17] = molecular target: human Retinoic Acid Receptor beta (RARb), RARB (gene 5915) (UniProt P10826); test: ATG_RARb_TRANS: Attagene TRANS-FACTORIAL HepG2 Assay for human Retinoic Acid Receptor beta (AID 2283004; active means hit-call score of the fitted dose curve at least 0.9, where 1 is the maximum)
Sequence of human Retinoic Acid Receptor beta (RARb), RARB (gene 5915) (P10826 whole entry, looked up, the tested form may be a part): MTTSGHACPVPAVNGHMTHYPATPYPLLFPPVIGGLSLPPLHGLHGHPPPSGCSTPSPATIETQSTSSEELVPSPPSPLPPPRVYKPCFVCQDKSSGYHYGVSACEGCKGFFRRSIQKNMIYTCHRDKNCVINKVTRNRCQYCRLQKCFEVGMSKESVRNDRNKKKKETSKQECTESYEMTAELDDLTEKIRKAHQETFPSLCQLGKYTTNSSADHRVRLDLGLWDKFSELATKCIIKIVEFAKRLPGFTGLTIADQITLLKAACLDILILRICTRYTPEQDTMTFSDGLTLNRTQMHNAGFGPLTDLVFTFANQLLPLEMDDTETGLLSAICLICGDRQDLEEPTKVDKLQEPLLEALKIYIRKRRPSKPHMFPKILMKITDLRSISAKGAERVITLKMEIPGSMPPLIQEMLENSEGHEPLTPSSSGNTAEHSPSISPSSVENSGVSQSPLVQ
Summary of the method: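 Readout is reporter mRNA induction: RNA reverse-transcribed, PCR-amplified, FAM-labelled, HpaI-cut and resolved by capillary electrophoresis. Transiently transfected HepG2 cells carrying exogenous NR–Gal4 chimeras were dosed for 24 h; activity fitted upward relative to DMSO.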

[18] = molecular target: Retinoic acid receptor alpha (Homo sapiens) (UniProt P10276); test: ATG_RARa_TRANS: Attagene TRANS-FACTORIAL HepG2 Assay for human Retinoic Acid Receptor alpha (RARa) (AID 2283005; active means hit-call score of the fitted dose curve at least 0.9, where 1 is the maximum)
Sequence of Retinoic acid receptor alpha (Homo sapiens) (P10276 whole entry, looked up, the tested form may be a part): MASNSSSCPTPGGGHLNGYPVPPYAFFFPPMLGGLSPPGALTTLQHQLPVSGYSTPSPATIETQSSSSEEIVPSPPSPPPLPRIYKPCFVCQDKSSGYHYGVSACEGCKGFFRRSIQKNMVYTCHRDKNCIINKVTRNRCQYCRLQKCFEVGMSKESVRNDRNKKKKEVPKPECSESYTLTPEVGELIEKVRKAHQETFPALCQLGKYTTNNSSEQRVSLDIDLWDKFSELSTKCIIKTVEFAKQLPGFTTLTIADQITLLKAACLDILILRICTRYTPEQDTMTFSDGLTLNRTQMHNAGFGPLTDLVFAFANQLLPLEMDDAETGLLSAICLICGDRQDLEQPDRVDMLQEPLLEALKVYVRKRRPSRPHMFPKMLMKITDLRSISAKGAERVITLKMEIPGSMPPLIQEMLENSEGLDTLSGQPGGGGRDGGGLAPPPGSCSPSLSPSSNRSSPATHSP
Summary of the method: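 HepG2 transiently transfected with multiplex GAL4-UAS reporter units including a human RARa–GAL4 chimera; 24 h compound exposure. Reporter mRNA quantified by RT-PCR, 6-FAM labeling and capillary electrophoresis; gain of signal versus DMSO.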

[19] = molecular target: human Retinoic Acid Receptor gamma (RARg), RARG (gene 5916) (UniProt P13631); test: ATG_RARg_TRANS: Attagene TRANS-FACTORIAL HepG2 Assay for human Retinoic Acid Receptor gamma (RARg) (AID 2283009; active means hit-call score of the fitted dose curve at least 0.9, where 1 is the maximum)
Sequence of human Retinoic Acid Receptor gamma (RARg), RARG (gene 5916) (P13631 whole entry, looked up): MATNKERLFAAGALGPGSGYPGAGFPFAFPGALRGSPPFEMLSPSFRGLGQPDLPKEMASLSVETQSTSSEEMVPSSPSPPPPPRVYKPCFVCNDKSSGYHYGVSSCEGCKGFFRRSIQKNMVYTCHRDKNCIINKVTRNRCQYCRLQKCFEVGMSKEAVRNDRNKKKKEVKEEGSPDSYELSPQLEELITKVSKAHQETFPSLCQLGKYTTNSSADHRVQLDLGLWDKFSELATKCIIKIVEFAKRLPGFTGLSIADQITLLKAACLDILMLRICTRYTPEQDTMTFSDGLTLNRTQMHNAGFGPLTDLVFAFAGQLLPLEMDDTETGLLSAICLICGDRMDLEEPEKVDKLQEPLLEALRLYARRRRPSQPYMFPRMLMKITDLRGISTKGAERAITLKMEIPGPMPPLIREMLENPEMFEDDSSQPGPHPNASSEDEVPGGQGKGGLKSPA
Summary of the method: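 Transient transfection of HepG2 with multi-reporter constructs, then 24 h chemical treatment. Total RNA isolated, reverse-transcribed, PCR-amplified, fluorescently labelled and resolved by capillary electrophoresis; activity scored as mRNA induction versus DMSO.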

In the case of `CC(C)CC(=O)OCc1ccccc1`, the outcome [1] is reported as “inactive”, the outcome [2] is reported as “inactive” and the outcome [3] is reported as “inactive”. For the same compound, the outcome [4] was “inactive”, the outcome [5] was “inactive” and the outcome [6] was “inactive”. The outcome [7] was “inactive”, the outcome [8] was “inactive” and the outcome [9] was “inactive”. For the same compound, the outcome [10] was “inactive” and the outcome [11] was “inactive”.

With `COc1ccc(C(=O)c2ccccc2)c(O)c1` the outcome [1] was “inactive”, the outcome [2] was “inactive” and the outcome [3] was “inactive”. The AC50 [4] was 168 µM (active), the AC50 [5] was 100 µM (active) and the outcome [6] was “inactive”. For the same compound, the outcome [7] was “inactive”, the outcome [12] was “inactive” and the outcome [13] was “inactive”. For the same compound, the outcome [14] was “inactive”, the AC50 [15] was 20 µM (active) and the outcome [9] was “inactive”. The outcome [16] was “inactive”, the AC50 [10] was 33.1 µM (active) and the AC50 [11] was 27.3 µM (active).

For `CC(C)COC(=O)CC(C(=O)OCC(C)C)S(=O)(=O)O` (stereo unspecified), the outcome [1] was “inactive”, the outcome [2] was “inactive” and the outcome [3] was “inactive”. The outcome [4] was “inactive”, the outcome [5] was “inactive” and the outcome [6] was “inactive”. For the same compound, the outcome [7] was “inactive”, the outcome [8] was “inactive” and the outcome [9] was “inactive”. The outcome [17] was “inactive”, the outcome [18] was “inactive” and the AC50 [11] was 36.2 µM (active).

With `CCc1cccc(C)c1N(C(=O)CS(=O)(=O)O)C(C)COC` (stereo unspecified) the outcome [1] was “inactive”, the outcome [2] was “inactive” and the outcome [3] was “inactive”. For the same compound, the outcome [4] was “inactive”, the outcome [5] was “inactive” and the outcome [6] was “inactive”. For the same compound, the outcome [7] was “inactive”, the outcome [12] was “inactive” and the outcome [13] was “inactive”. The outcome [14] was “inactive”, the outcome [15] was “inactive” and the outcome [9] was “inactive”. For the same compound, the outcome [18] was “inactive”, the outcome [16] was “inactive” and the outcome [10] was “inactive”. The AC50 [11] was 27.6 µM (active) and the outcome [19] was “inactive”.

With `CC1=NN(c2ccc(S(=O)(=O)O)cc2)C(=O)C1N=Nc1ccccc1` (stereo unspecified) the outcome [1] was “inactive”, the outcome [2] was “inactive” and the outcome [3] was “inactive”. For the same compound, the outcome [4] was “inactive”, the outcome [5] was “inactive” and the outcome [6] was “inactive”. For the same compound, the outcome [7] was “inactive”, the outcome [8] was “inactive” and the outcome [9] was “inactive”. For the same compound, the outcome [17] was “inactive”, the outcome [18] was “inactive” and the outcome [10] was “inactive”. For the same compound, the outcome [11] was “inactive” and the outcome [19] was “inactive”.

With `C=CCCCCCCCCC=O` the outcome [1] was “inactive”, the outcome [2] was “inactive” and the outcome [3] was “inactive”. For the same compound, the outcome [4] was “inactive”, the outcome [5] was “inactive” and the outcome [6] was “inactive”. The outcome [7] was “inactive”, the outcome [12] was “inactive” and the outcome [13] was “inactive”. For the same compound, the outcome [14] was “inactive”, the outcome [15] was “inactive” and the outcome [8] was “inactive”. The outcome [16] was “inactive”, the AC50 [10] was 61.7 µM (active) and the outcome [11] was “inactive”.

With `Clc1cccnc1` the outcome [1] was “inactive”, the outcome [2] was “inactive” and the outcome [3] was “inactive”. The outcome [4] was “inactive”, the outcome [5] was “inactive” and the outcome [6] was “inactive”. The outcome [7] was “inactive”, the outcome [8] was “inactive” and the outcome [9] was “inactive”. The outcome [17] was “inactive”, the outcome [18] was “inactive” and the outcome [19] was “inactive”.

With `O=S(=O)(O)c1ccc(Nc2nc(Nc3ccc(C=Cc4ccc(Nc5nc(Nc6ccc(S(=O)(=O)O)cc6)nc(N(CCO)CCO)n5)cc4S(=O)(=O)O)c(S(=O)(=O)O)c3)nc(N(CCO)CCO)n2)cc1` the outcome [1] was “inactive”, the outcome [2] was “inactive” and the outcome [3] was “inactive”. For the same compound, the outcome [4] was “inactive”, the outcome [5] was “inactive” and the outcome [6] was “inactive”. The outcome [7] was “inactive”, the outcome [8] was “inactive” and the outcome [9] was “inactive”. For the same compound, the outcome [18] was “inactive” and the outcome [10] was “inactive”.

In the case of `CCCCCC[C@@H](O)C/C=C\CCCCCCCC(=O)OCC(O)CO` (stereo partly specified), the AC50 [1] is reported as 179 µM (active), the outcome [2] is reported as “inactive” and the AC50 [3] is reported as 162 µM (active). The outcome [4] was “inactive”, the AC50 [5] was 87.9 µM (active) and the outcome [6] was “inactive”. For the same compound, the AC50 [7] was 181 µM (active), the AC50 [8] was 15.3 µM (active) and the AC50 [9] was 27.7 µM (active). For the same compound, the outcome [17] was “inactive”, the outcome [18] was “inactive” and the AC50 [10] was 57.8 µM (active). The outcome [11] was “inactive” and the outcome [19] was “inactive”.
